Where “and” joins values, the source holds several entries; their conditions need not be identical. Equal entries are not always repeated. A number with no mark means an inactive call. Inconclusive results are not listed. Calls of active or inactive are those of the source. Unless noted, the call rests on the fitted dose curve; in most records, active means well fitted curve in either direction with a large enough effect (not every such curve was filed as active); inconclusive means small, poorly fitted or top-dose-only effect, or another doubt; inactive means flat fitted curve, though single readings scatter.
Tests used:
[1] = AP1 Signaling Pathway (AID 357);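 further: ME-180 reporter cells stimulated with EGF at its EC50 level; on the % scale 0 is the no-effect control and ±100 the full control effect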
Outline: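 Read-out was the 460nm/530nm emission ratio (excitation 405nm) after CCF4 loading for 2.5 hours at room temperature. Cells carried an AP-1-driven beta-lactamase reporter, were stimulated with EC50 EGF plus compound for 5 hours, and AC50 values came from titrations.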

[2] = NFAT Signaling Pathway (AID 444); details: Jurkat NFAT-bla M1, carbachol, beta-lactamase ratio, 5 h;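 further: carbachol stimulus at about its EC50 of 1 µM final; on the % scale 0 is the no-effect control and ±100 the full control effect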
Outline: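 Jurkat cells with NFAT-driven β-lactamase reporter and co-expressed M1 receptor, stimulated with carbachol (final 1 uM, ~EC50), compound titration, 5 h at 37 °C. CCF4 loaded 1 h at RT; 460/530 nm ratio gave %activity and AC50.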

[3] = Stat Signaling Pathway (AID 446);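 further: ME-180 cervical cancer cells given 40 pM IL-6 alongside compound; SIE-controlled beta-lactamase reporter measured as 460/530 nm FRET emission ratio; on the % scale 0 is the no-effect control and ±100 the full control effect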
Outline: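 Overnight-plated ME-180 cells bearing a STAT Inducible Element beta-lactamase reporter; 5 h co-exposure to compound and 40 pM IL-6; values normalized to 300 pM IL-6 and 125 nM JAK inhibitor controls.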

[4] = target: Mitogen-activated protein kinase 10 (Mus musculus) (UniProt Q61831); assay: JNK3 AlphaScreen Assay (AID 530);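 further: kinase came from lysate of stimulated human HepG2 cells; signal reports phosphorylation of biotinylated GST-cJun 1-79 at Ser73 with 10 µM ATP; on the % scale 0 is the no-effect control and ±100 the full control effect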
Outline: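 Activity was read by AlphaScreen after JNK3-containing HepG2 lysate (cytokine pre-activated) phosphorylated biotinylated GST-cJun with 10 uM ATP at room temperature. Phospho-Ser73 cJun antibody with Protein-A acceptor beads provided detection.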

[5] = target: Glucocorticoid receptor (Homo sapiens) (UniProt P04150); assay: GR-GFP Redistribution (AID 450;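 active means compounds whose dose series gives a full or clear partial fitted curve of increased nuclear translocation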; further: potency means the concentration at half of the fitted maximal effect); details: U2OS GR-GFP nuclear translocation, laser cytometry, 2 h
[6] = Cell Viability - BJ (AID 421; calls by dose curve;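 further: potency means the concentration at half of the fitted maximal effect; cells exposed to compound for 40 hours at 37 °C before readout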); details: BJ fibroblast viability, qHTS
Outline: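 Quantitative HTS: ATP depletion in BJ cells after 40 hr compound exposure in complete culture medium, detected with CellTiter-Glo; AC50 from standard Hill fits.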

[7] = Cell Viability - Jurkat (AID 426;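 active means dose-dependent loss of cell ATP signal giving a full or clear fitted curve, ranked by lower potency value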;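 further: potency means the concentration at half of the fitted maximal effect; cells exposed to compound for 40 hours at 37 °C before ATP read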); details: qHTS
Outline: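 Cells of the human T-cell leukemia line Jurkat (E6-1) are seeded at 5000 per well, treated with compound across a concentration range for 40 hours at 37 °C, then lysed with CellTiter-Glo; luminescence reports ATP.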

[8] = Cell Viability - Hek293 (AID 427;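 active means compounds whose dose-response curve shows a full or clear partial loss of cell viability, called from curve shape rather than a numeric limit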;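 further: potency means the concentration at half of the fitted maximal effect; cells exposed to compound for 40 hours at 37 °C before reading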); details: qHTS
Outline: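 AC50 values derive from Hill-modelled concentration-response of ATP-based luminescence, normalized between DMSO-only and 100 uM tamoxifen controls. Cells were exposed in complete culture medium for 40 hr at 37 °C before detection.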

[9] = Cell Viability - HepG2 (AID 433; calls by dose curve;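 further: potency means the concentration at half of the fitted maximal effect; potency for ATP loss meaning cytotoxicity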); details: qHTS
Outline: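 Cytotoxicity is scored as loss of intracellular ATP in HepG2 cells exposed to compounds for 40 h. Concentration-response curves, normalized to DMSO and 100 uM tamoxifen, give AC50 values.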

[10] = Cell Viability - MRC5 (AID 434; calls by dose curve;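 further: potency means the concentration at half of the fitted maximal effect; potency reflects cytotoxicity seen as loss of intracellular ATP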); details: MRC5 lung fibroblast viability, qHTS
Outline: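 ATP luminescence read-out (CellTiter-Glo, 20 min RT) after 40 hr, 37 °C compound exposure of 1500 MRC5 cells/well. Data normalized to DMSO (basal) and 100 uM tamoxifen (100% inhibition); AC50 from standard Hill equation.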

[11] = Cell Viability - SK-N-SH (AID 435; calls by dose curve;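 further: potency means the concentration at half of the fitted maximal effect; compound exposure lasted 40 h at 37 °C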); details: SK-N-SH neuroblastoma cell viability qHTS
Outline: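 Cells seeded at 1500 per well and incubated 5 hr at 37 °C. Compound added, then 40 hr at 37 °C. CellTiter-Glo added, 20 min at room temperature, luminescence read.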

[12] = Cell Viability - N2a (AID 540; active means well fitted curve in the direction sought with a large enough effect; an effect the other way counts as inactive or inconclusive;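 further: cells exposed to compound for 40 h at 37 °C; plate controls were DMSO alone for no effect and tamoxifen control for full effect; nearly all actives have a fitted effect of over 45% in size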); details: N2a mouse neuroblastoma cell viability; activity change, negative = cytotoxicity: at 92.2 µM (top of the series)
Outline: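 Cytotoxicity was scored as loss of cellular ATP in N2a cells, a mouse neuroblastoma line. Compounds are applied in a qHTS concentration series for 40 hr at 37 °C.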

[13] = Cell Viability - NIH 3T3 (AID 541; active means well fitted curve in the direction sought with a large enough effect; an effect the other way counts as inactive or inconclusive;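 further: plate controls were DMSO alone for no effect and tamoxifen positive control for full effect; nearly all actives have a fitted effect of over 25% in size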); details: NIH 3T3 cell viability, qHTS; activity change, negative = cytotoxicity: at 92.2 µM (top of the series)
Outline: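 Cells seeded at 1000/well, rested 5 hr at 37 °C, then dosed and incubated 40 hr at 37 °C. CellTiter-Glo added, 20 min room temperature, luminescence read. AC50 by Hill fit.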

[14] = Cell Viability - HUV-EC-C (AID 542; active means well fitted curve in the direction sought with a large enough effect; an effect the other way counts as inactive or inconclusive; further: on the % scale 0 is the no-effect control and ±100 the full control effect; nearly all actives have a fitted effect of over 35% in size)
Outline: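 Cells were seeded at 1000 per well and incubated 5 hr at 37 °C before compound addition. After 40 hr at 37 °C, CellTiter-Glo reagent was added for 20 min and luminescence read. AC50 values came from Hill-equation modelling.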

[15] = Cell Viability - H-4-II-E (AID 543; active means well fitted curve in the direction sought with a large enough effect; an effect the other way counts as inactive or inconclusive; further: on the % scale 0 is the no-effect control and ±100 the full control effect; nearly all actives have a fitted effect of over 35% in size)
Outline: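 Cells seeded at 1500 per well and rested 5 hr; compounds added; 40 hr incubation at 37 °C; CellTiter-Glo added, 20 min at room temperature; luminescence read. Hill-equation fits gave AC50.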

[16] = Cell Viability - SH-SY5Y (AID 544; active means well fitted curve in the direction sought with a large enough effect; an effect the other way counts as inactive or inconclusive; further: nearly all actives have a fitted effect of over 55% in size; further: potency means the concentration at half of the fitted maximal effect;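 on viability change, negative = cytotoxic: 0% = DMSO alone and -100% = 100 µM tamoxifen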); details: SH-SY5Y neuroblastoma cell viability; viability change, negative = cytotoxic: at 92.2 µM (top of the series)
Outline: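 Cells were plated at 1500 per well and allowed 5 hr at 37 °C. Compounds were added across a concentration range and incubated 40 hr at 37 °C. CellTiter-Glo was added for 20 min at room temperature before luminescence reading.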

[17] = Cell Viability - Renal Proximal Tubule (AID 545; active means well fitted curve in the direction sought with a large enough effect; an effect the other way counts as inactive or inconclusive;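 further: 0% = DMSO only and -100% = 100 µM tamoxifen; nearly all actives have a fitted effect of over 40% in size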)
Outline: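 Cytotoxicity is scored as a concentration-dependent drop in cellular ATP in primary rat renal proximal tubule cells exposed for 40 hr. AC50 derives from Hill modelling.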

[18] = Cell Viability - Mesenchymal (AID 546; active means well fitted curve in the direction sought with a large enough effect; an effect the other way counts as inactive or inconclusive;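 further: cells exposed to compound for 40 hours before reading; 0% = DMSO only and -100% = 100 µM tamoxifen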)
Outline: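 Human renal mesenchymal cells (glomerulus-derived), 1000 cells/well, 5 hr 37 °C pre-incubation; compound 40 hr, 37 °C; CellTiter-Glo, 20 min RT; luminescence; AC50 via Hill equation.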

Sequence of Glucocorticoid receptor (Homo sapiens) (P04150 whole entry, looked up): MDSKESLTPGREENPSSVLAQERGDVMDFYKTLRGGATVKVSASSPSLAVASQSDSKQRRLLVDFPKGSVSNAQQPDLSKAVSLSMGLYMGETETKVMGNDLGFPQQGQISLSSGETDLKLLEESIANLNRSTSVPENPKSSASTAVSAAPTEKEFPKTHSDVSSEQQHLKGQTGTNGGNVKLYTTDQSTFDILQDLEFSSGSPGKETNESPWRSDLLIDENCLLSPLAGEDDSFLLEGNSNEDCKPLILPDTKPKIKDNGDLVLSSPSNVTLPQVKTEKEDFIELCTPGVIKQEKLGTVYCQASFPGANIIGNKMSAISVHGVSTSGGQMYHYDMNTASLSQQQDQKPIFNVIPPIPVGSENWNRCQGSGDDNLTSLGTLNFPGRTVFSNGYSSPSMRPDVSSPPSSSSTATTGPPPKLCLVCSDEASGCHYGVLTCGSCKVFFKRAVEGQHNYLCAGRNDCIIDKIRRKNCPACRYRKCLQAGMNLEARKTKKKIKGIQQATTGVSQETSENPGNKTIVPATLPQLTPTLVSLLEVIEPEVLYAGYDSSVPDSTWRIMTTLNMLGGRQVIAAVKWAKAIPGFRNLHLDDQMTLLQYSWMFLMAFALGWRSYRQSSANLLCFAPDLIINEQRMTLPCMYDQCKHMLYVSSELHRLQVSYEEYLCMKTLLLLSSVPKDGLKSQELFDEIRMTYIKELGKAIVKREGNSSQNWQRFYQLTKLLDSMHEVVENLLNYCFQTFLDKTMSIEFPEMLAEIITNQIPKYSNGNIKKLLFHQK

Cc1cnc(C(=O)NCCc2ccc(S(=O)(=O)NC(=O)NC3CCCCC3)cc2)cn1
outcome [1]: inactive | activity change, negative = inhibition ([2]; at 17.2 µM (top of the series)): -11% and -0.964% | activity change, negative = inhibition ([2]; at 38 µM (top of the series)): -4.17% | outcome [3]: inactive | outcome [4]: inactive

NC(=O)OCC(COC(N)=O)c1ccccc1
outcome [1]: inactive | activity change, negative = inhibition ([2]; at 17.2 µM (top of the series)): 3.58% | activity change, negative = inhibition ([2]; at 38 µM (top of the series)): 8.56% | outcome [3]: inactive | Potency [5]: > 46 µM and > 20.6 µM | outcome [4]: inactive

CCc1cccc2c3c([nH]c12)C(CC)(CC(=O)O)OCC3 (centres undefined)
outcome [1]: inactive | activity change, negative = inhibition ([2]; at 17.2 µM (top of the series)): 12.2% | outcome [3]: inactive

Cn1cnc2c1c(=O)[nH]c(=O)n2C
outcome [1]: inactive | activity change, negative = inhibition ([2]; at 17.2 µM (top of the series)): -1.3% and 20% | activity change, negative = inhibition ([2]; at 38 µM (top of the series)): 4.74% | outcome [3]: inactive | Potency [5]: > 46 µM and > 20.6 µM | outcome [4]: inactive

CN(C)C(=O)C(CCN1CCC(O)(c2ccc(Cl)cc2)CC1)(c1ccccc1)c1ccccc1
outcome [1]: inactive | activity change, negative = inhibition ([2]; at 17.2 µM (top of the series)): -23.1% | activity change, negative = inhibition ([2]; at 38 µM (top of the series)): -13.2% | outcome [3]: inactive | Potency [5]: > 46 µM and > 20.6 µM | outcome [4]: inactive

COc1nc(C)nc(Cl)c1NC1=NCCN1
outcome [1]: inactive | activity change, negative = inhibition ([2]; at 17.2 µM (top of the series)): -14.9% | activity change, negative = inhibition ([2]; at 38 µM (top of the series)): 10.4% | outcome [3]: inactive | Potency [5]: > 46 µM and > 20.6 µM | outcome [4]: inactive

O=C(Nc1ccc([N+](=O)[O-])cc1Cl)c1cc(Cl)ccc1O
outcome [1]: inactive | activity change, negative = inhibition ([2]; at 17.2 µM (top of the series)): -101% (active) | activity change, negative = inhibition ([2]; at 38 µM (top of the series)): -89.8% (active) | Potency [5]: > 46 µM and > 20.6 µM | outcome [4]: inactive

COc1ccc2[nH]cc(CCNC(C)=O)c2c1
outcome [1]: inactive | Potency [6]: > 92 µM | Potency [7]: > 92 µM | Potency [8]: > 92 µM | Potency [9]: > 92 µM | Potency [10]: > 92 µM | Potency [11]: > 92 µM | activity change, negative = inhibition ([2]; at 17.2 µM (top of the series)): -17.4% | activity change, negative = inhibition ([2]; at 38 µM (top of the series)): 14.9% | outcome [3]: inactive | Potency [5]: > 46 µM and > 20.6 µM | outcome [4]: inactive | activity change, negative = cytotoxicity [12]: -15.6% and 3.75% | Potency [13]: inactive | outcome [14]: inactive | Potency [15]: inactive | Potency [16]: inactive | Potency [17]: inactive | outcome [18]: inactive

CC(COc1ccccc1)N(CCCl)Cc1ccccc1 (centres undefined)
outcome [1]: inactive | Potency [6]: > 92 µM | Potency [9]: 38.6 µM (active) | Potency [10]: > 92 µM | outcome [3]: inactive | Potency [5]: > 20.6 µM | outcome [4]: inactive | activity change, negative = cytotoxicity [12]: -85.6% (active) | Potency [16]: 31.6 µM (active)

COc1ccc(C2CNC(=O)C2)cc1OC1CCCC1 (centres undefined)
outcome [1]: inactive | activity change, negative = inhibition ([2]; at 17.2 µM (top of the series)): -22.4% | outcome [3]: inactive | Potency [5]: > 20.6 µM

— PubChem BioAssay (NCATS)
